An excerpt weighted towards active compounds, which were near 5.9% of everything screened.
ATXN2 expr inh: Primary qHTS for Inhibitors of ATXN expression | HEK-293 ATXN2-luciferase reporter, luminescence, 24 h | Potency, µM (highest dose often 57 µM), inactives show at the highest dose activity change, negative = inhibition, hits mostly inhibitors | actives 0.72% (n = 360,000) | AID 1745845, 2022; note: % is set by controls: 0 for no effect and ±100 for the full control effect; nearly all actives have a fitted effect of over 55% in size
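ATXN2-luciferase reporter cells (luciferase flanked by upstream and downstream ATXN2 gene portions) were treated 24 h at 37 °C with compounds at up to 57 uM. SteadyGlo luminescence gave expression; GF-AFC fluorescence gave viability.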
HepG2 viability: qHTS for Inhibitors of TGF-b: Cytotox Counterscreen | actives 0.76% (n = 410,000) | HepG2 CAGA-GFP viability, ATP luminescence, 18 h | Potency, µM (series often up to 46.1 µM), for the others: top-dose activity change, negative = cytotoxicity, most hits filed as cytotoxic
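HepG2 CAGA-GFP cells (1000/well, DMEM with 1% FBS) received compound, then TGF-beta at 500 pg/mL final, and were incubated 18 hours at 37 degrees C. Viability was read by CellTiter-Glo luminescence. Media-only wells were set as complete cell-killing and DMSO as no toxicity.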
KB-3-1 cytotox: qHTS assay for MDR1-selective chemotherapeutics: Primary screen using the parental adenocarcinoma cell KB-3-1; Potency, µM (series often up to 46.1 µM), actives largely listed as cytotoxic; actives 1.4% (n = 400,000); AID 1347075, 2019; KB-3-1 viability, CellTiter-Glo ATP luminescence, 72 h; note: % is set by controls: 0 for no effect and ±100 for the full control effect; nearly all actives have a fitted effect of over 60% in size
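Multi-concentration cytotoxicity screen in KB-3-1 cells grown in DMEM lacking phenol red with 10% FBS. After 72 h at 37 °C with compound, ATP-dependent luminescence was recorded.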
ATXN viability: Viability Counterscreen for Primary qHTS for Inhibitors of ATXN expression | S2 cells (HEK-293 line with an ATXN2-luciferase reporter) viability, CellTiter-Fluor protease fluorescence, 24 h | Potency, µM (titrated, usually from 56.7 µM), hits mostly cytotoxic | actives 0.49% (n = 400,000) | AID 651635, 2014; note: nearly all actives have a fitted effect of over 40% in size
KB-V1 cytotox: qHTS assay for MDR1-selective chemotherapeutics: Primary screen using the drug-selected MDR subline cells KB-V1 | KB-V1 MDR cells viability, CellTiter-Glo, 72 h | Potency, µM (top dose mostly 46.1 µM), actives largely listed as cytotoxic | actives 3.4% (n = 400,000) | AID 1347076, 2019; note: % is set by controls: 0 for no effect and ±100 for the full control effect; nearly all actives have a fitted effect of over 60% in size
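Cells of the MDR subline KB-V1 are plated, dosed with compound at multiple concentrations, and incubated 72 h at 37 degrees C; CellTiter-Glo is then added and luminescence read after 10 min.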
TGFb inhibitor: qHTS for Inhibitors of TGF-b; actives 1.2% (n = 410,000); HepG2 CAGA-GFP TGF-b/SMAD3 reporter, GFP fluorescence, 18 h; TGF-beta stimulated, 500 pg/mL final; Potency, µM (highest dose often 46.1 µM), inactives show top-dose activity, negative = inhibition, most hits filed as inhibitors; note: % is set by controls: 0 for no effect and ±100 for the full control effect; nearly all actives have a fitted effect of over 65% in size
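Read-out: total well GFP (ex488/em500-530) summed from mean per-cell fluorescence. Cells: HEPG2 CAGA-GFP, 1% FBS DMEM, 18 h at 37 degrees C with 500 pg/mL final TGF-beta. Unstimulated wells served as the full-inhibition control; stimulated DMSO wells = 0%.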
* = called active by the depositor; i = inactive; ? = inconclusive; / = no result shown; [ ] = remark or other dose. Calls come from the whole dose curve; as a rule, active = well fitted curve in the direction sought with a large enough effect; inconclusive = small, poorly fitted or top-dose-only effect, or another doubt; inactive = no such curve, though single readings can be large; an effect the other way counts as inactive or inconclusive. Potency is the fitted concentration of half-maximal effect.

SMILES	ATXN2 expr inh	HepG2 viability	KB-3-1 cytotox	ATXN viability	KB-V1 cytotox	TGFb inhibitor
CN1CCN(Cc2nnc(-c3ccccc3)o2)CC1	/	11%	i	i	i	4%
O=C(NC1CCCCC1)C1CCCN(c2nnnn2-c2ccccc2)C1 (stereo not given)	-17%	-54%	i	i	16µM*	-1%
COc1cc(NC(=O)c2cnc(N)o2)cc(C(=O)Nc2cccc(C(F)(F)F)c2)c1	?	-52%	?	20µM*	i	?
COc1ccc(NC(=O)CN(C)C(=O)COc2ccccc2Cc2ccccc2)cc1	-18%	-30%	i	i	i	?
O=[N+]([O-])c1ccc(-c2nc(C(Cl)Cl)c3ccccc3n2)cc1	4µM*	-26%	13µM*	?	i	2%
COC(=O)c1ccc(CN2C[C@H](Sc3ccccn3)C[C@H]2C(=O)N(C)C)cc1	/	/	/	i	/	/
CNc1nc(-c2ccc3c(N)n[nH]c3c2)cc(N2C[C@@H](C(=O)NC3CCCCC3)CC[C@@H]2C)n1	-9%	/	/	/	/	/
Cc1ccc(CN2CC(N3CCN(CC4CC4)CC3)CS2(=O)=O)cc1 (stereo not given)	6%	2%	i	i	i	-31%
COc1ccc(CCN2C(=O)CN(Cc3ccccc3)CC2=O)cc1OC	17%	-4%	i	i	6.5µM*	-3%
CCN(Cc1nc2cc(Cl)ccc2c(=O)[nH]1)C(=O)c1nn(C)c(=O)c2ccccc12	-19%	1%	i	i	18µM*	-4%
Cc1nnc(-c2ccccc2)c(=O)n1/N=C/c1c(O)ccc2ccccc12	?	-4%	?	i	2.9µM*	0%
Fc1ccccc1Nc1nc2ccccc2o1	17%	7.1µM*	?	i	?	-5%
COc1cc(N)c(N)cc1OC	/	7%	i	/	i	-10%
CC(C)C(Cl)=NOC(=O)Nc1ccc(F)cc1	?	20µM*	i	21µM*	i	-11%
CCOC(=O)c1c(NC(=O)CN2CCOCC2)sc2c1CC(C)(C)OC2	6%	-21%	i	i	i	4%
Cc1ccccc1OCC(=O)N1N=C(C(F)(F)F)CC1(O)C(C)(C)C (stereo not given)	-26%	11µM*	i	i	?	?
COc1ccc(F)cc1-c1cc(NC(C)=O)c2ncc(-c3cc(OC)c(OC)c(OC)c3)n2c1	-5%	-10%	7.3µM*	?	i	-6%
CN(Cc1ccc(Cl)cc1)C(=O)c1[nH]c(C(F)(F)F)nc1-c1ccccc1	-6%	-11%	i	i	i	-12%
COc1cccc(C(=O)Nc2cc3c(cc2Cl)OCCCO3)c1	60%	-8%	i	i	23µM*	-15%
O=C(NCc1cccnc1)C(=O)NCC(c1cccnc1)N1CCN(c2ccccc2F)CC1 (stereo not given)	-22%	0%	i	i	i	2%
CCOc1ccc(C(=O)Nc2cnn(Cc3ccc(Cl)c(Cl)c3)c2)cc1	?	-29%	?	i	2.6µM*	16%
CSc1nnc(CNC(=O)/C=C/c2ccccc2Cl)n1-c1ccc(F)cc1	/	/	/	i	/	/
CCC(CC)C(C(=O)NCc1ccccc1)N1CCN(C(=O)C2CCCO2)CC1 (stereo not given)	/	/	i	/	i	/
COc1cccc(NC(=O)CSc2nc3c(sc4ccccc43)c(=O)n2CCCN2CCCC2)c1	/	-75%	i	22µM*	i	?
COc1ccc(-c2n[nH]c3c2C(c2ccc(O)cc2)N(c2ccc(Br)cc2)C3=O)cc1 (stereo not given)	/	-28%	/	/	/	?
SMILES	ATXN2 expr inh	HepG2 viability	KB-3-1 cytotox	ATXN viability	KB-V1 cytotox	TGFb inhibitor
CCOC(=O)c1c(C)[nH]c(C)c1C(=O)Cn1nnc(-c2ccccc2C)n1	-17%	-12%	i	i	16µM*	-26%
COc1ccc(CN2C(=O)c3ccccc3C(/C=N\OCc3ccc(C)cc3)C2=O)cc1 (stereo not given)	-4%	-3%	21µM*	i	?	-19%
COc1ccccc1N(C)S(=O)(=O)c1ccc(C(=O)NCC(C)C)cc1	-3%	-2%	i	i	23µM*	3%
CC(C)N(C(=O)[C@H]1C[C@H](CC(=O)NCCc2ccccn2)C(=O)N2CCc3c([nH]c4cc(-c5ccco5)ccc34)[C@]12C)C(C)C	?	-19%	i	?	i	?
Cc1ccccc1-c1nc(CS(=O)(=O)CC(=O)NCCc2ccccc2)c(C)o1	-6%	-14%	i	i	i	14µM*
O=C(CSc1ccccn1)Nc1nc2ccccc2s1	98%	4%	i	i	i	-22%
CCn1c(=O)n(CCc2ccccc2)c(=O)c2c3c(sc21)CCCC3	12%	8%	i	i	i	1%
CCCCCCN1C[C@@H](n2cc(COC(=O)c3ccccc3)nn2)[C@H](O)C[C@@H]1c1ccc(Cl)cc1	?	1%	i	32µM*	i	17%
O=C(Nc1ccc(F)c(Cl)c1)N1CCN(C(=O)c2nsc3ccccc23)CC1	/	-25%	/	/	/	/
COc1ccc(NC(=O)NCCN2CCc3ccccc3C2)cc1	-8%	8%	i	i	i	14%
COc1cc(C(=O)NCc2cccs2)ccc1OCc1c(C)noc1C	23%	-13%	i	i	i	21%
Cc1cc(O)c(C(c2cccc(F)c2)N2CCN(c3ccccc3)CC2)c(=O)n1Cc1ccco1 (stereo not given)	/	-1%	i	/	i	1%
CC1(C)Cc2ccccc2C(Nn2cnnc2)=N1	4%	7%	i	i	i	-14%
CC(C)(C)C1CCc2oc3ccc(NS(=O)(=O)c4ccc(C(=O)O)cc4)cc3c2C1 (stereo not given)	/	-121%	/	/	/	22µM*
COc1ccccc1N1C(=O)N(C(C)=O)C2C1Nc1ccccc1N2C (stereo not given)	25µM*	-88%	i	i	i	?
COc1cccc(C2=NOC(C(=O)Nc3cc(OC)c(OC)c(OC)c3)C2)c1 (stereo not given)	-17%	-4%	i	i	21µM*	?
Fc1ccc(Nc2nc3ccccc3c3nncn23)c(Cl)c1	14%	-5%	i	i	i	16%
CCN(C[C@H]1N[C@@](C)(C(=O)OC)[C@H]2C(=O)N(Cc3ccccc3)C(=O)[C@@H]12)C(=O)Nc1ccc(Cl)cc1	-12%	-5%	i	?	i	0%

From PubChem
